Sampled rows, rich in hits. Any-hit rate of the full collection: about 10%.
3T3 cytotox: NIH 3T3 cell cytotoxicity. NIH 3T3 viability, CellTiter-Glo ATP luminescence, 48-72 h. Potency, µM (titrated, usually from 96.7 µM), for the others: at the top dose activity change, negative = cytotoxicity, hits mostly inhibitors. 4.3% of 94,000 active. AID 1345082; note: nearly all actives have a fitted effect of over 55% in size
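First NIH 3T3 cells are plated at 400 cells/well; next compound is pinned in; then plates incubate 48 or 72 hr at 37 °C; finally CellTiter-Glo is added and luminescence read after 10 min.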
Luciferase inh: blocks purified firefly luciferase enzyme activity; P08659; purified P. pyralis luciferase, luminescence, biochemical; Potency, µM (top dose mostly 115 µM), usual class: inhibitors; 2.5% of 76,000 active; note: nearly all actives have a fitted effect of over 65% in size
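Luminescence read by CCD imager after adding enzyme (10nM final) to wells holding compound, titrated in qHTS. Substrates 10uM each D-luciferin and ATP; buffer 50mM Tris acetate pH 7.5, 10mM Mg acetate, Tween-20, BSA.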
NPR1 antag: antagonists of human natriuretic peptide receptor Npr1. HEK293 hNpr1 GloSensor cGMP, ANP-stimulated luminescence. Potency, µM (series often up to 46.3 µM), for inactives: at the highest dose activity change, negative = inhibition, hits mostly inhibitors. 1.6% of 76,000 active. AID 1347048; calls by dose curve; note: nearly all actives have a fitted effect of over 60% in size
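HEK293 cells stably expressing human Npr1 and cGMP GloSensor pGS-40F, loaded 2 h with 2% GloSensor reagent, given compound 30 min at room temperature. Luminescence read before and 20 min after 0.1 nM hNppA.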
GPT2 inh: inhibitors of human GPT2 alanine aminotransferase | Q8TD30 | Recombinant GPT2, coupled pyruvate oxidase/HRP Amplex Red fluorescence | Potency, µM (doses to about 57.7 µM), for the others: top-dose activity change, negative = inhibition, usual class: inhibitors | 0.25% of 100,000 active | AID 1671188; note: nearly all actives have a fitted effect of over 60% in size
Target sequence (Q8TD30 whole entry, looked up): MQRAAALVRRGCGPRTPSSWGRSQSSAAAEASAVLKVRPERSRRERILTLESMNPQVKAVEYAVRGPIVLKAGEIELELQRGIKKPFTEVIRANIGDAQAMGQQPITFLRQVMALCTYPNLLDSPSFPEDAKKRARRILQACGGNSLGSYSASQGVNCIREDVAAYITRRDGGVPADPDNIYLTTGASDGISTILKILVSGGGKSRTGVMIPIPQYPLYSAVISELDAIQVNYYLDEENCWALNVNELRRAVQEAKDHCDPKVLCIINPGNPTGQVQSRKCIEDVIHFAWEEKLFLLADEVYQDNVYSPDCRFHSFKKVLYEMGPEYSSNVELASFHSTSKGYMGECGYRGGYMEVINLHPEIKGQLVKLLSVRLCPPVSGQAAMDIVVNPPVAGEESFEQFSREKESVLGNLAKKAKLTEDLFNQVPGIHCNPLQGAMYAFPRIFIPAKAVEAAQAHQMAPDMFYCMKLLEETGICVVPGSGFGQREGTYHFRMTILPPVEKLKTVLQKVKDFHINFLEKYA
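Fluorescence of coupled pyruvate oxidase/HRP/Amplex Red system (50uM Amplex, 30 min, dark) reports pyruvate formed by GPT2. Enzyme reaction: 10ng/uL GPT2, 2mM L-alanine, 250uM a-KG, 30 min room temperature, pH 7.5; 50uM AOA control.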
HEK293 tox: kills HEK 293 cells. HEK 293 viability, ATP luminescence (CellTiter-Glo), 48-72 h. Potency, µM (doses to about 115 µM), for the others: top-dose activity change, negative = cytotoxicity, usual class: inhibitors. 6.6% of 94,000 active. AID 1345083; note: nearly all actives have a fitted effect of over 60% in size
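Cytotoxicity was scored by loss of ATP-coupled luminescence (CellTiter-Glo) in HEK 293 cells. Compound treatment ran 48 or 72 hr at 37 degree Celsius, 5% CO2, 95% humidity.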
An asterisk follows results filed as active; [ ] = another dose, or the depositor's remark. Unless noted, calls come from the whole dose curve; as a rule, active = well fitted curve in the direction sought with a large enough effect; inconclusive = small, poorly fitted or top-dose-only effect, or another doubt; inactive = no such curve, though single readings can be large; an effect the other way counts as inactive or inconclusive. % is set by controls: 0 for no effect and ±100 for the full control effect; potency is the fitted concentration of half-maximal effect.

Screening COc1ccc([C@H]2C[C@@H](O)[C@@H](O)[C@@H]2NCc2cccc(C(F)(F)F)c2)cc1 returned 3T3 cytotox inconclusive, Luciferase inh inactive, NPR1 antag -5%[70.6 µM], GPT2 inh -5%[88.5 µM] and HEK293 tox inconclusive.
For CC(C)CCN1CCc2ncc(C(=O)NCCOc3ccccc3)n2CC1 the results were 3T3 cytotox inconclusive, Luciferase inh inactive, NPR1 antag -4%[70.6 µM], GPT2 inh -9%[88.5 µM] and HEK293 tox 28µM*.
`O=C1CO[C@H]2CCN(Cc3ccccc3O)CC[C@@H]2N1c1ccccc1` gave 3T3 cytotox inconclusive, Luciferase inh inactive, NPR1 antag -1%[70.6 µM], GPT2 inh inactive and HEK293 tox -20%[172 µM].
For CC(C)n1ccnc1CN1CCCC12CCN(c1ccc(C(F)(F)F)cn1)CC2 the results were 3T3 cytotox inconclusive, Luciferase inh inactive, NPR1 antag 2%, GPT2 inh -7% and HEK293 tox 35µM*.
For COc1ccc(CN2CC3(CCN(C(=O)c4cc(-c5ccc(F)cc5)n[nH]4)CC3)C2=O)cc1 the results were 3T3 cytotox inconclusive, Luciferase inh inactive, NPR1 antag -15%, GPT2 inh -2% and HEK293 tox 89µM*.
`O=C(CCC1CCCC1)N1CCc2nn(Cc3ccccc3)c(=O)n2CC1` gave 3T3 cytotox inconclusive, GPT2 inh -22% and HEK293 tox inconclusive.
CC1(C(=O)NCc2cnccn2)CCCc2cnc(NCc3ccccc3)nc21 (stereo not given) was read as 3T3 cytotox 89µM*, Luciferase inh inactive, NPR1 antag 4%[70.6 µM], GPT2 inh 3%[88.5 µM] and HEK293 tox -4%[172 µM].
Screening Cn1ncc2c(C(=O)NCC(F)F)cc(-c3ccc(Cl)cc3)nc21 returned 3T3 cytotox inconclusive, GPT2 inh inactive and HEK293 tox 45µM*.
`Cc1ccccc1C(=O)N1CCC2(CC1)CCN(CCc1ccccc1)c1ccccc1O2` gave 3T3 cytotox inconclusive, Luciferase inh inactive, NPR1 antag 2%, GPT2 inh 5% and HEK293 tox 28µM*.
`CN(Cc1ccccc1)C(=O)c1ccnc(-c2nnc3ccc(Nc4ccccc4)nn23)c1` gave 3T3 cytotox inconclusive, Luciferase inh inactive, NPR1 antag inconclusive, GPT2 inh -11%[88.5 µM] and HEK293 tox 20µM*.
`CC(C)CCN1CCCC2(C1)C(=NC1CCCC1)NC(=O)N2c1cc(F)cc(F)c1` (stereo not given) gave 3T3 cytotox 32µM*, GPT2 inh inactive and HEK293 tox inconclusive.
Screening O=C(C1CCN(S(=O)(=O)c2cccc(C(F)(F)F)c2)CC1)N1CCC(c2ccccc2)CC1 returned 3T3 cytotox inconclusive, GPT2 inh -6% and HEK293 tox 22µM*.
For Cc1nc(N2CCC(NC(=O)c3cc4ccccc4[nH]3)CC2)cc(C(F)(F)F)n1 the results were 3T3 cytotox inconclusive, Luciferase inh inconclusive, NPR1 antag 7.9µM*, GPT2 inh inactive and HEK293 tox inconclusive.
Screening NC(=O)c1cccnc1N1CCC(n2cc(-c3ccccc3Cl)nn2)CC1 returned 3T3 cytotox -24%, Luciferase inh inactive, NPR1 antag -9%, GPT2 inh inconclusive and HEK293 tox 79µM*.
Screening COc1cccc(-c2ccc(CN3CCCC(NC(=O)Cc4ccccn4)C3)cc2)c1 (stereo not given) returned 3T3 cytotox inconclusive, GPT2 inh inactive and HEK293 tox 40µM*.
Screening CCCc1noc(-c2cn(C3CCN(C(=O)c4ccc(OC)cc4)CC3)nn2)n1 returned 3T3 cytotox -25%, Luciferase inh inactive, NPR1 antag -24%, GPT2 inh 4% and HEK293 tox inconclusive.
For Cc1nn2c(c1-c1ccccc1Oc1ccccc1)N(CC1CCOCC1)CCC2 the results were 3T3 cytotox inconclusive, Luciferase inh inactive, NPR1 antag -16%[70.6 µM], GPT2 inh 2%[88.5 µM] and HEK293 tox inconclusive.
For CNC(=O)c1cn2cc(-c3ccc(OC)cc3)sc2n1 the results were 3T3 cytotox 100µM*, GPT2 inh 4%[88.5 µM] and HEK293 tox 71µM*.
CN(Cc1cccc(C(F)(F)F)c1)C(=O)c1cccc(C(F)(F)F)c1 was read as 3T3 cytotox inconclusive, Luciferase inh inactive, NPR1 antag 11%, GPT2 inh inactive and HEK293 tox inconclusive.
`CC(C)C1CN(C(=O)c2cncc(F)c2)CCC(=O)N1Cc1ccc(F)cc1` (stereo not given) gave 3T3 cytotox -12%, Luciferase inh inactive, NPR1 antag -8%, GPT2 inh -17%[11.5 µM] and HEK293 tox inconclusive.
COc1ccc(C(=O)N2CCC3(CC2)N=C(c2ccc(C)cc2)NO3)cc1 was read as 3T3 cytotox -7%, Luciferase inh inconclusive, NPR1 antag -28%, GPT2 inh -2% and HEK293 tox inconclusive.
`COc1ccccc1-c1ccc(CN2CCC(NC(=O)Cc3ccccc3)C2)cc1` (stereo not given) gave 3T3 cytotox 35µM* and HEK293 tox 40µM*.
Screening COc1ccc(C(=O)N2CCC(CCn3c(C)cnc3-c3cccnc3)CC2)cc1 returned 3T3 cytotox inconclusive, GPT2 inh inconclusive and HEK293 tox -30%.
CN(Cc1cnccn1)c1ccc(-c2nc(CCCc3ccccc3)no2)cn1 was read as 3T3 cytotox -29%, Luciferase inh inconclusive, NPR1 antag -20%, GPT2 inh -7% and HEK293 tox -22%.
For COc1cccc(-c2nc(-c3c(C)noc3C)cc3c2cc(C)n3CCN(C)C)c1 the results were 3T3 cytotox 10µM*, Luciferase inh inactive, NPR1 antag 3%[70.6 µM], GPT2 inh -6%[88.5 µM] and HEK293 tox 45µM*.
For CN(C)Cc1cc(C[C@@H]2C[C@H](NCc3ccccc3O)C2(C)C)no1 the results were 3T3 cytotox inconclusive, Luciferase inh inactive, NPR1 antag -1%[70.6 µM], GPT2 inh 3%[88.5 µM] and HEK293 tox 56µM*.
`COc1ccccc1NC(=O)Nc1cccc(-c2nnc3n2CCCC3)c1` gave 3T3 cytotox inconclusive, Luciferase inh inconclusive, NPR1 antag 0%, GPT2 inh -5% and HEK293 tox inconclusive.
Screening Cc1ccc(CC(=O)N2CCCN(S(C)(=O)=O)c3ccccc32)cc1 returned 3T3 cytotox 18µM*, Luciferase inh inactive, NPR1 antag 0%, GPT2 inh -3% and HEK293 tox -22%.
`O=C(O)C1CCc2sc(C(=O)N3CCCCCC3)cc2C1` (stereo not given) gave 3T3 cytotox inconclusive, Luciferase inh 16µM*, NPR1 antag 5%, GPT2 inh 1% and HEK293 tox 0%.
For Cc1ccccc1NC(=O)CN1C(=O)NC2(CCC(C)CC2)C1=O (stereo not given) the results were 3T3 cytotox -13%, Luciferase inh inactive, NPR1 antag 0%, GPT2 inh -5% and HEK293 tox -2%.
For CO[C@H]1C(=O)N(C(C)C)[C@H]1C1CCN(C(=O)Cn2nc(C(F)(F)F)cc2C)CC1 the results were 3T3 cytotox inactive, Luciferase inh 35µM*, NPR1 antag 6%, GPT2 inh 2% and HEK293 tox inactive.
